AmpC det inh: inhibitors of E. coli AmpC beta-lactamase with detergent; actives 0.09% (n = 71,000); Potency, µM (titrated, usually from 28.7 µM), for the others: at the highest dose activity change, negative = inhibition; P00811; purified AmpC, nitrocefin hydrolysis with detergent; active means well fitted curve in the direction sought with a large enough effect; inconclusive means small, poorly fitted or top-dose-only effect; further: on the % scale 0 is the no-effect control and ±100 the full control effect
Target sequence (P00811 whole entry, looked up): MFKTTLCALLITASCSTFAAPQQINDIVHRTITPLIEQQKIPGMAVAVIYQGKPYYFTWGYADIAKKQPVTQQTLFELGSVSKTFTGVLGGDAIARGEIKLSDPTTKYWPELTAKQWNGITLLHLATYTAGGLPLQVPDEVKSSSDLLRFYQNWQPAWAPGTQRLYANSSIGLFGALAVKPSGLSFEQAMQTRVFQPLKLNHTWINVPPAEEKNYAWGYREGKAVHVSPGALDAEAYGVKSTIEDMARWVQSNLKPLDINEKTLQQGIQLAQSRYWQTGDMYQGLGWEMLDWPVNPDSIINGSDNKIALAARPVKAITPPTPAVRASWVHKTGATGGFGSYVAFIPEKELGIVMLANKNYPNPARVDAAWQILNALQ
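E. coli AmpC (5.3 nM) in 20 mM phosphate pH 7.0 with 0.01% Triton X-100, preincubated 15 min RT with compound; nitrocefin (2 uL of 800 uM stock) hydrolysis followed by 480 nm absorbance every 20 s over 4 min.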
LT uptake inh: inhibitors of anthrax lethal toxin internalization | Cells, anthrax lethal toxin internalization, FRET ratio (460/530) | Potency, µM (doses to about 40 µM), for the others: at the top dose activity change, negative = inhibition, usual class: inhibitors | actives 0.67% (n = 70,000); further: on the % scale 0 is the no-effect control and ±100 the full control effect; nearly all actives have a fitted effect of over 50% in size
Prx2 Sm inh: blocks S. mansoni peroxiredoxin 2 enzymatic activity; S. mansoni Prx2 activity coupled to TGR/GSH (TGR is thioredoxin glutathione reductase), NADPH fluorescence loss, qHTS; Potency, µM; actives 0.07% (n = 65,000)
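Enzyme mix: 100 uM NADPH, 25 nM TGR, 700 uM GSH, 50 nM Prx2 in 100 mM phosphate pH 7.4, 10 mM EDTA, 0.01% Tween-20. 15 min RT with compound; NADPH/GSH added, H2O2 starts reaction; NADPH fluorescence read 8 min.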
AmpC nodet inh: AmpC beta-lactamase inhibition, detergent-free assay | P00811 | AmpC nitrocefin hydrolysis, absorbance 480 nm, no detergent | Potency, µM (titrated, usually from 28.7 µM), without a hit: at the highest dose activity change, negative = inhibition | actives 1.8% (n = 71,000) | AID 585; further: % of control where 0% means no effect
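AmpC, 20 mM phosphate pH 7.0; 15 min cpd preinc, RT; start with nitrocefin (800 uM stock); A480 kinetic read, 20 s intervals, 4 min. No-enzyme wells = negative control.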
* = called active by the depositor; i = inactive; ? = inconclusive; · = not tested or not shown; [ ] = remark or other dose. Rows were chosen to be rich in hits. Some 2.4% of all compounds tested hit in one or more screens of this group. Unless noted, the call rests on the fitted dose curve. Potency means the concentration at half of the fitted maximal effect.

SMILES	AmpC det inh	LT uptake inh	Prx2 Sm inh	AmpC nodet inh
COc1cccc(N2C(=O)C3ON(c4ccccc4)C(c4cccs4)C3C2=O)c1 (stereo not drawn)	10.3%	-13.2%	>57	-15.5%
CCOC(=O)C1CCCN(c2c(NCCCN(C)c3ccccc3)c(=O)c2=O)C1 (stereo not drawn)	11.1%	?	>57	42.3%
Cc1cc(N2CCC(N(C)C3CCCC3)CC2)nc2cc(O)ccc12	13.8%	3.16µM*	>57	27.0%
CC1=C(C(=O)Nc2ccccc2)C(c2ccco2)C(C#N)=C(SCc2ccccc2)N1 (stereo not drawn)	8.6%	?	·	5.01µM*
Cc1ccc(N2C(=O)c3n[nH]c(C)c3C2c2cccnc2)cc1 (stereo not drawn)	-2.5%	-5.4%	>57	11.5%
CCOC(=O)C1CCCN(c2c(N3CCN(C4CCCCC4)CC3)c(=O)c2=O)C1 (stereo not drawn)	9.2%	-12.0%	>57	59.1%
CN1CCN(CCCN2c3ccccc3Sc3ccc(Cl)cc32)CC1	-1.6%[12.8 µM]	25.1µM*	>57	60.9%[12.8 µM]
Cc1c(-c2ccc(O)cc2)nn(-c2ccc(O)cc2)c1-c1ccc(OCCN2CCCCC2)cc1	-3.0%	15.8µM*	>57	-19.3%
CC(C)N(Cc1nc(-c2ccccc2)no1)C(=O)CSc1ccccc1	-1.5%	-28.0%	>57	37.9%
CCN(CC)c1nc2cc(OC)ccc2cc1C#N	9.3%	3.9%	>57	-3.0%
O=C1OCCC1Sc1nnc(-c2ccco2)o1 (stereo not drawn)	-0.5%	-6.2%	6.54*	2.1%
CCCCCc1nnc(NC(=O)Cc2cccs2)s1	-5.5%	14.3%	>57	12.6µM*
CC(=O)Nc1c(C#N)c(C(C)(C)C)cn1C	-6.7%	8.3%	>57	-2.3%
COc1ccccc1NC(=O)c1nnn(CC(=O)Nc2ccccc2)c1N	9.9%	-3.9%	>57	-21.8%
Cc1ccc(S(=O)(=O)N2CCN(C(=O)CN3CCOCC3)C2)cc1	0.4%	6.2%	>57	0.7%
O=C(Nc1ccccc1N1CCCC1)c1cccnc1	-1.8%	2.9%	>57	-7.1%
CC(=O)Nc1nc(-c2ccc(Br)s2)cs1	12.5%	-2.2%	>57	12.6µM*
CCc1c(C)nc2cc(-c3cc(OC)cc(OC)c3)nn2c1N1CCCC1	-1.5%	12.6µM*	>57	88.5%
Cn1c2ccccc2c2ncn(CCN3CCOCC3)c(=O)c21	-0.5%	-5.0%	>57	27.4%
O=C(c1ccc(N2CCCCS2(=O)=O)cc1)N1CCN(c2ccc(N3CCOCC3)nn2)CC1	12.2%	-10.0%	>57	3.98µM*[single pt active]
CCc1nc2ccccc2c(C(=O)OC2CCOC2=O)c1C (stereo not drawn)	14.7%	9.3%	>57	2.9%
COc1ccc(-c2noc(-c3cc(Cl)ccc3Cl)n2)cc1OC	0.5%	-14.4%	>57	19.0%
O=C(Cn1ncc2c(=O)oc3ccccc3c21)NCCCN1CCCC1=O	10.9%	-8.5%	>57	3.98µM*[single pt active]
COCCCNC(=O)Cn1ncc2c(=O)oc3ccccc3c21	-2.4%	11.1%	>57	-1.8%
Cc1ccccc1OCc1nc(-c2ccc(NC(=O)c3ccc4c(c3)OCO4)cc2)no1	-1.6%	-8.0%	>57	12.6µM*
SMILES	AmpC det inh	LT uptake inh	Prx2 Sm inh	AmpC nodet inh
COc1ccc(CNC(=O)C(c2cccs2)N(C(=O)c2csnn2)C2CC2)cc1 (stereo not drawn)	-4.1%	7.94µM*	>57	18.2%
CCOC(=O)Cn1c(=O)oc2cc(S(=O)(=O)N3CCC(N4CCCCC4)CC3)ccc21	13.6%	6.2%	>57	6.6%
CCOC(=O)C1CCN(CC(O)COc2ccc(C(C)(C)C)cc2)CC1 (stereo not drawn)	-1.3%	-14.8%	>57	59.6%
Oc1cc(Cl)c(Cl)c(Cl)c1	10.3%	12.6µM*	·	-17.2%
CC(C)CC(C(=O)Nc1ccc2c(c1)OCCO2)N1C(=O)c2ccccc2C1=O (stereo not drawn)	2.2%	-14.4%	>57	22.2%
O=C1CCc2cc(S(=O)(=O)N3CCN(C(=O)c4ccco4)CC3)ccc2N1	-0.2%	12.4%	>57	-8.4%
Cc1c(C(=O)NCc2ccc3c(c2)OCO3)oc2ccc(S(=O)(=O)N3CCC(C)CC3)cc12	-5.4%	-14.3%	>57	3.6%
CCCN1C(=O)c2cc(C(=O)NCc3ccc(OC)cc3)ccc2C1O (stereo not drawn)	11.7%	0.1%	>57	3.16µM*[single pt active]
OC[C@@H]1NC[C@@H](O)[C@@H](O)[C@H]1O	-3.0%	6.4%	>57	-3.4%
COCCNC(=O)c1ccc(CS(=O)(=O)c2ccc(OC)cc2)o1	11.1%	-9.1%	>57	3.98µM*[single pt active]
COc1ccc(S(=O)(=O)N(CCCN2CCCC2=O)Cc2cc3cc(C)c(C)cc3[nH]c2=O)cc1	-2.4%	16.1%	58.2*	155.8%
Cc1c(C)n(C)c2ccc(C(=O)NCc3cccs3)cc12	15.4%	?	>57	3.98µM*[single pt active]
CC(=O)c1cccc(NC(=O)N2CCCC2C(=O)Nc2cccc(C)c2C)c1 (stereo not drawn)	5.2%	?	>57	3.5%
CC(C)CC(C(=O)Nc1oc(-c2ccco2)c(-c2ccco2)c1C#N)N1C(=O)c2ccccc2C1=O (stereo not drawn)	18.3%	?	>57	5.01µM*
CCCN1C(=O)c2cc(C(=O)NCc3cccs3)ccc2C1O (stereo not drawn)	8.6%	-17.5%	>57	3.98µM*[single pt active]
CCCc1cc(C(=O)Nc2sc(C)c(C)c2C(=O)OCC)no1	21.0%	?	>57	3.98µM*[single pt active]
CCOC(=O)N1CCN(S(=O)(=O)c2ccc3c(c2)oc(=O)n3C)CC1	-4.7%	·	>57	9.8%
CCc1ccc(N2CC34C=CC(O3)C(C(=O)OC(C)C)C4C2=O)cc1 (stereo not drawn)	6.4%	17.5%	>57	3.16µM*[single pt active]
COc1cccc(-c2nc(CS(=O)CC(=O)NCc3ccccc3)c(C)o2)c1 (stereo not drawn)	13.0%	-0.9%	>57	3.98µM*[single pt active]
O=C(CCCCn1c(=O)[nH]c2ccccc2c1=O)N1CCN(c2cccc(C(F)(F)F)c2)CC1	-4.2%	?	>57	92.7%
O=C(CSc1nnc(-c2ccc(Cl)cc2)o1)N1CCN(c2ccccc2)CC1	-3.4%	0.4%	>57	10µM*[single pt active]
COc1ccc(NC(=O)C2CCCN(S(=O)(=O)c3cccnc3)C2)c(OC)c1 (stereo not drawn)	15.5%	-2.5%	>57	3.98µM*[single pt active]
O=C(Cn1c(=O)oc2cc(S(=O)(=O)N3CCCC3)ccc21)NC1CCCc2ccccc21 (stereo not drawn)	12.1%	?	>57	2µM*
Cc1ccc2oc(=O)c3cc(C(=O)N4CCN(c5ncccn5)CC4)sc3c2c1	10.7%	-16.2%	>57	3.98µM*[single pt active]
CCCCN1C(=O)c2ccccc2C1C(=O)NC1CCCC1 (stereo not drawn)	-1.6%	3.7%	>57	-1.3%
Cc1ccc(-n2nnc3ccccc3c2=O)cc1C	-2.8%	12.6µM*	·	18.5%
COc1ccc(OC)c(NC(=O)c2nnn(Cc3ccccc3C)c2N)c1	1.8%	-16.2%	>57	14.2%
O=c1oc2c(O)c(O)cc3c(=O)oc4c(O)c(O)cc1c4c23	?	?	>57	7.94µM*
Cc1ccc2oc(-c3cccc(NC(=O)C4CCCO4)c3)nc2c1 (stereo not drawn)	-2.0%	0.0%	>57	112.6%
